# PME-1 inh: blocks human protein phosphatase methylesterase 1; recombinant PME-1, FP-Rh probe fluorescence polarization; inhibition, % at 5.9 µM; hit rate 0.53% among 320,000; AID 2130;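 active means inhibition above the campaign mean of all compounds plus 3 SD, cut at about 26% in these data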;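 further: competitive labeling of PME-1 active site by serine hydrolase directed probe; 0% = PME-1 with DMSO and 100% = wells lacking PME-1 enzyme; inhibitors block probe labeling so polarization falls and inhibition rises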
# LYPLA1 counter: counter-screen for PME1 inhibitors: inhibitors of human LYPLA1; O75608; recombinant LYPLA1, FP-Rh probe fluorescence polarization; inhibition, % at 5.9 µM; hit rate 0.16% among 320,000; AID 2174;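 active means inhibition above the mean of all tested compounds plus 3 SD, set per campaign, cut at about 14% in these data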;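 further: inhibitors block serine hydrolase probe labeling of LYPLA1 so polarization falls; 0% = enzyme with DMSO and 100% = wells lacking LYPLA1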
# LYPLA2 counter: counter-screen for PME1 inhibitors: inhibitors of human LYPLA2 | O95372 | recombinant LYPLA2, FP-Rh probe fluorescence polarization | inhibition, % at 5.9 µM | hit rate 0.38% among 320,000;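 active means inhibition above the screen-wide mean plus 3 SD, limit set per campaign, cut at about 26% in these data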;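 further: 0% = LYPLA2 with DMSO and 100% = wells lacking LYPLA2 enzyme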
# PREPL inhibitor: inhibits the human prolyl oligopeptidase-like enzyme. inhibition, % at 5.96 µM. hit rate 0.68% among 320,000. AID 2751. recombinant PREPL, fluorescence polarization activity-based probe; in the data active means inhibition above about 43%;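 further: 0% = enzyme with DMSO and 100% = wells lacking enzyme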
# Target sequence (Q4J6C6 whole entry, looked up): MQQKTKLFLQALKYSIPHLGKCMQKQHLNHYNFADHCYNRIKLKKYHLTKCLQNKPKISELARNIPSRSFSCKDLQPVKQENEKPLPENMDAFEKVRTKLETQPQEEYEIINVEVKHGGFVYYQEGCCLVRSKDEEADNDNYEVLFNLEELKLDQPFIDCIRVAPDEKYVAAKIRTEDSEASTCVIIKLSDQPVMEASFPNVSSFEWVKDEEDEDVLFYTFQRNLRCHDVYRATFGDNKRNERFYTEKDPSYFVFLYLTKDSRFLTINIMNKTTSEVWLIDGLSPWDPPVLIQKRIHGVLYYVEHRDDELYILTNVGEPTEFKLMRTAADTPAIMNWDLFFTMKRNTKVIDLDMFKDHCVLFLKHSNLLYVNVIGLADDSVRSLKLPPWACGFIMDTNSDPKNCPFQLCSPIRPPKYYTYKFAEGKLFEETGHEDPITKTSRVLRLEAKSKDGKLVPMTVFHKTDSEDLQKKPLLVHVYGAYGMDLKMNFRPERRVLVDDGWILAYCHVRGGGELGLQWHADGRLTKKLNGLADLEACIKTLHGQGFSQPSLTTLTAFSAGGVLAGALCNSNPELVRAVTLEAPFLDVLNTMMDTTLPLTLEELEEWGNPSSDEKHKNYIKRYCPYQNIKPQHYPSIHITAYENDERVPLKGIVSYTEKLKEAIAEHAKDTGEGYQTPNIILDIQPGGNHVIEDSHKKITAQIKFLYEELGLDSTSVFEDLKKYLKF
# Fam108B inh: Fam108B inhibition, counter-screen for RBBP9 inhibitors | hit rate 0.33% among 300,000 | recombinant Fam108B, FP-Rh probe fluorescence polarization | inhibition, % at 9.51 µM;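 active means inhibition above the screen mean inhibition plus 3 SD, computed separately per campaign, cut at about 18% in these data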;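 further: inhibitors lower polarization as less probe binds the enzyme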
# Starred values were filed as active, the others as inactive; . = no result shown. An excerpt weighted towards active compounds, which were near 1.3% of everything screened.
SMILES,PME-1 inh,LYPLA1 counter,LYPLA2 counter,PREPL inhibitor,Fam108B inh
CN(C)/C=C/C(=O)c1ccc(C(F)(F)F)cc1F,0,1,6,-2,0
CCOc1ccc(C(=O)n2cc(C(=O)OC)c3ccccc32)cc1,1,-3,-8,-1,-3
CN1CCC(N(C)S(=O)(=O)c2ccc(NC(=O)COc3ccc(F)cc3Cl)cc2)CC1,7,3,1,35,7
CC(C)[C@H](NS(=O)(=O)c1ccc(Cl)cc1)C(=O)OCC(=O)c1c(N)n(C)c(=O)n(C)c1=O,3,3,7,11,.
CN(CC1CCOCC1)C(=O)CC1C(=O)NCCN1Cc1cccc(F)c1 (configuration not stated),9,2,2,4,-1
COc1cc(/C=N/NC(=S)Nc2cccc(S(=O)(=O)N(C)C)c2)ccc1O,39*,-5,2,38,5
CCOC(=O)[C@H]1[C@H]2COc3ccc(C)cc3[C@@H]2N2C(=O)c3cc(F)ccc3NC(=O)[C@@]12C,1,-3,-2,-1,4
CCC1Sc2ccc(S(=O)(=O)CCC(=O)Nc3ccc(NC(C)=O)cc3)cc2NC1=O (configuration not stated),5,-1,2,5,1
CCOc1cc(/C=C/c2ccc3cccc([N+](=O)[O-])c3n2)cc(Cl)c1O,27*,-4,2,21,16
Cc1ccc2c(=O)c(C(=O)NCc3cccs3)c[nH]c2c1,-2,1,5,74*,-2
COc1ccc(Oc2nc(OC)cc(OC)n2)cc1,1,-3,3,-6,1
COc1ccc(NC(=O)N(C)C[C@H]2Oc3ccc(NS(=O)(=O)c4ccc(OC)cc4)cc3C(=O)N([C@H](C)CO)C[C@@H]2C)cc1,.,.,.,2,.
O=C(COC(=O)C1CCC1)Nc1cccc(S(=O)(=O)N2CCOCC2)c1,2,1,7,16,-3
COc1ccc(-n2nc(C(=O)NCC(=O)N3CCN(c4ccccc4)CC3)c3ccccc3c2=O)c(OC)c1,4,-2,22,8,1
COc1ccc(NC(=O)CSC(C)c2nc3ccccc3c(=O)[nH]2)cc1 (configuration not stated),4,0,-2,8,1
Cn1cnnc1SCc1ccc(C(=O)N=Nc2c(O)n(Cc3ccc(Cl)cc3)c3ccccc23)cc1,4,4,26*,22,-1
CCOC(=O)c1[nH]c2ccc(Cl)cc2c1NC(=O)/C=C/c1ccc2c(c1)OCO2,-5,0,0,-10,-1
O=C(NCc1ccco1)c1ccccc1NS(=O)(=O)c1ccc(Br)s1,4,2,0,-5,-3
Nc1ccc(C(=O)N/N=C\c2ccc(OC(=O)c3ccccc3Cl)cc2)cc1,-2,-5,-1,23,0
C/C(=N/Nc1nc(-c2ccccc2F)nc2ccccc12)c1ccccc1O,26*,-15,-14,22,7
CC1=NN(C(N)=S)C(=O)C1N=Nc1cccc2ccccc12 (configuration not stated),3,-2,8,6,23*
CCCC(=O)NC(c1ccccc1Cl)c1c(O)ccc2ccccc12 (configuration not stated),61*,0,-6,2,0
NS(=O)(=O)c1ccc(N/N=C/c2ccc(C(=O)O)cc2)c([N+](=O)[O-])c1,-2,3,10,-4,2
O=C(O)c1ccc(N/N=C/c2ccc(-c3ccc(Br)cc3)o2)cc1,33*,3,7,35,13
O=C(N/N=C\c1ccc(COc2ccc([N+](=O)[O-])cc2)o1)c1cccc(Cl)c1,36*,-14,-1,-37,13
SMILES,PME-1 inh,LYPLA1 counter,LYPLA2 counter,PREPL inhibitor,Fam108B inh
CC(C)=CCc1cc(-c2oc3cc(O)cc(O)c3c(=O)c2O)ccc1O,34*,-2,6,20,7
COc1ccccc1NCC(=O)N/N=C/c1c(O)ccc2ccccc12,18,-2,3,8,7
Cc1cc(C)nc(N/N=C/c2cccc(Cl)c2)n1,3,1,-3,-5,-2
Cc1c(C(=O)Nc2ccccc2)c2ccc(C(F)(F)F)cc2n1O,1,0,1,3,4
N#Cc1c(-c2ccccc2)nc(SCC(=O)Nc2ccc(OC(F)(F)Cl)cc2)[nH]c1=O,-18,-7,6,-8,-15
CCOc1cc(/C=C2/C(=O)N(c3ccccc3)N=C2C)ccc1OC(=O)c1ccco1,2,-4,-9,46*,3
O=C(Oc1ccc2c3c(c(=O)oc2c1)CCC3)c1ccco1,3,-6,-4,40,1
CN1CCc2c(sc3c2C(=O)NC(c2cccc(OC(=O)c4cccs4)c2)N3)C1 (configuration not stated),-8,-4,-6,52*,-4
CCCc1cc(=O)oc2c(C)c(OCc3nn[nH]n3)ccc12,1,4,11,-1,0
COc1cc(NC(=O)c2ccc3c(c2)OCO3)c2ncccc2c1,-3,0,-1,3,-1
CN(C)S(=O)(=O)c1cccc(NC(=S)NNC(=O)c2cc3ccccc3cc2O)c1,27*,-8,-3,-14,.
COCCNCC(=O)Nc1ccc(OC(F)(F)F)cc1,-19,0,-3,2,-1
COc1cc(OC)cc(C(=O)NCC(=O)OCc2ccc(Cl)c(Cl)c2)c1,-1,-8,-6,-8,.
O=C(OCc1ccccc1F)c1cnc(Cl)c(Cl)c1,7,3,9,0,-3
COc1ccc(/C=N/NC(=S)Nc2ccccc2[N+](=O)[O-])cc1O,35*,-1,1,15,16
CC1CCc2c(sc3ncnc(SCC(=O)N(C)C4CCS(=O)(=O)C4)c23)C1 (configuration not stated),.,.,.,20,.
Oc1ccc(CN2CCc3ccccc3C2)c2cccnc12,4,-1,-8,45*,0
CC(C)NC(=S)N=Nc1c(O)[nH]c2ccc(C(C)C)cc12,29*,1,0,20,1
CCCCn1c(N)c(N(CC(C)C)C(=O)CSc2nnc(C)n2-c2ccc(OC)cc2)c(=O)[nH]c1=O,-1,-4,0,0,0
NC(=O)c1nn(Cc2ccccc2)c(=O)c2ccccc12,4,-4,1,-1,1
Cc1c(Cl)cccc1Nc1nc(N)nc(CSc2nc3ccccc3s2)n1,33*,0,-13,-26,-10
O=C(CNc1ccc2ccccc2c1)N/N=C/c1ccc(OC(=O)/C=C/c2ccco2)cc1,30*,-3,22,-21,16
O=c1nc(/C=C/c2cc([N+](=O)[O-])ccc2Cl)cc(C(F)(F)F)[nH]1,27*,-2,5,8,8
Cc1cc(C)c2[nH]c(O)c(N=NC3=NC(=O)CS3)c2c1,28*,3,-2,13,5

# Assay outcomes: PubChem, The Scripps Research Institute Molecular Screening Center
